# High-throughput results deposited in PubChem BioAssay by National Center for Advancing Translational Sciences (NCATS).
# Lassa entry inh: inhibitors of Lassa virus binding or cell entry; Lassa virus pseudotype entry inhibition, cell reporter; Potency, µM (top dose mostly 37.9 µM), for the others: at the highest dose activity change, negative = inhibition, hits mostly inhibitors; hit rate 1.2% among 300,000; AID 540256; calls by dose curve; tested in HEK293 cells; note: potency is the fitted concentration of half-maximal effect; nearly all actives have a fitted effect of over 50% in size
# HCMV antiviral: human cytomegalovirus inhibition. hit rate 4.5% among 410,000. AID 1259415. HFF cells, HCMV-luciferase reporter, 72 h; active compounds read low. activity change, negative = inhibition, % at 57.5 µM; in the data active = activity change below about -60%; inconclusive = no clear call, values can overlap the other calls; inactive = above about -39%
#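 Two compound doses tested in HFFs infected with HCMV-luciferase, MOI 1 PFU/cell, 72 h at 37C. Lysate luminescence read with OneGlo; data normalized against buffer-only and 10uM Salinomycin inhibitor controls.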
# Pf growth 48h: P. falciparum growth inhibition at 48 hours (one generation) | P. falciparum luciferase growth in erythrocytes, 48 h | Potency, µM (series often up to 28.7 µM), for the others: top-dose activity change, negative = inhibition, usual class: inhibitors | hit rate 5.9% among 310,000; note: potency is the fitted concentration of half-maximal effect
#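 Read-out is firefly luciferase luminescence from an integrated reporter in P. falciparum, so falling signal marks reduced parasite growth. Infected erythrocytes were at 2% hematocrit and 0.1% parasitemia (final) in Albumax-supplemented RPMI 1640.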
# Pf growth 96h: P. falciparum growth inhibition at 96 hours; P. falciparum luciferase reporter growth, 96 h; Potency, µM (titrated, usually from 28.7 µM), inactives show top-dose activity change, negative = inhibition, most hits filed as inhibitors; hit rate 6.9% among 320,000; note: potency is the fitted concentration of half-maximal effect
#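 Two-generation exposure (96 h) targets delayed-death phenotype. Reporter parasites carrying integrated firefly luciferase, in red cells at 2% hematocrit and 0.05% parasitemia final, kept at 37 C, 5% CO2; luminescence loss indicates inhibition.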
# Marburg entry inh: Marburg virus entry inhibition | Marburg virus pseudotyped entry inhibition, cell reporter | Potency, µM (top dose mostly 37.8 µM), without a hit: top-dose activity change, negative = inhibition, hits mostly inhibitors | hit rate 1.8% among 300,000 | AID 540276; calls by dose curve; tested in HEK293 cells; note: potency is the fitted concentration of half-maximal effect
# HCV inh: blocks hepatitis C virus; Huh7.5.1 HCVcc-Cre infection, luciferase reporter, 44 h; Potency, µM (highest dose often 41.8 µM), without a hit: at the highest dose activity change, negative = inhibition, most hits filed as inhibitors; hit rate 3.4% among 340,000; AID 651820; note: potency is the fitted concentration of half-maximal effect
#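 Luciferase read-out (15 sec integration) after a 15 min room-temperature substrate step quantifies HCVcc-Cre infection. Cells, 1,000 per well, had compound added 4 h post-plating, then virus at ~0.5 moi, and were cultured 44 h.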
# * = called active by the depositor; ? = inconclusive; · = no result given; [ ] = dose if it differs, or a comment. Sampled rows, rich in hits. Any-hit rate of the full collection: about 14%. Unless noted, calls come from the whole dose curve; as a rule, active = well fitted inhibition curve with a large enough effect; inconclusive = small, poorly fitted or top-dose-only effect, or another doubt; inactive = no such curve, though single readings can be large or run the other way. % is set by controls: 0 for no effect and ±100 for the full control effect.
SMILES,Lassa entry inh,HCMV antiviral,Pf growth 48h,Pf growth 96h,Marburg entry inh,HCV inh
CCOC(=O)c1c(C)c2c(n1C)CCC/C2=N\O,-6%,-9,22%,12µM*,-5%,7%
COc1ccc(S(=O)(=O)N2CCCCC2)cc1NC(=O)CSc1ncccn1,·,1,?,12µM*,·,15%
S=C(NC1CCCCC1)N1CCN(C/C=C/c2ccccc2)CC1,-24%,42,?,10%,?,8.9µM*
CN1CCN(c2ccccc2NC(=O)c2ccc(-c3cccc([N+](=O)[O-])c3)o2)CC1,?,31,10µM*,?,?,5.6µM*
COc1ccc(-c2cc(=O)oc3cc(OC(C)C(=O)NC4CC4)ccc23)cc1 (stereo unspecified),·,14,?,2.9µM*,·,10%
Cc1ccc(-n2nc(CO)c(C(=O)NCc3cccnc3)n2)cc1C,?,19,·,·,?,·
CCOc1cc(CNCc2cccs2)cc(Br)c1OCC,?,-27,?,?,?,?
CCCCOc1ccc(-c2nnn(CC(=O)Nc3ncc(CC(=O)OCC)s3)n2)cc1,-26%,-4,?,?,?,-2%
Cc1ccc2nc(N3CCN(c4ccccc4F)CC3)c3nnnn3c2c1,8%[46.1 µM],-37,·,·,·,·
CCOC(=O)[C@H]1[C@H]2COc3ccccc3[C@@H]2N2C(=O)c3ccc(Cl)cc3NC(=O)[C@@]12C,·,0,?,?,·,?
CCN(C(=O)C(C)N1C(=O)/C(=C/c2ccco2)SC1=S)C1CCS(=O)(=O)C1 (stereo unspecified),·,?,?,?,·,14µM*
COc1cc(Cl)c(C)cc1Nc1nc2ccccc2nc1NS(=O)(=O)c1ccccc1,9%[46.1 µM],74,·,·,?,·
COC(=O)C[C@H]1C[C@H]2c3cc(NC(=O)Nc4ccc(F)cc4)ccc3O[C@H]2[C@@H](CO)O1,·,5,·,·,·,·
CN(C(=O)c1ccccc1C(=O)OCC(=O)c1ccccc1)c1ccccc1,·,-6,?,12µM*,·,1%
NC(=NCCc1ccccc1)NS(=O)(=O)c1ccccc1,7%,-14,14%,-11%,6%,26%
CN(CC(=O)Nc1ccc(F)c(F)c1F)C(=O)CCN1C(=O)C2CC=CCC2C1=O (stereo unspecified),·,-1,·,·,·,·
COCc1oc2ccc(NS(=O)(=O)c3ccc(C)cc3)cc2c1C(=O)OC,-29%[46.1 µM],-11,·,·,?,·
O=c1[nH]sc2ccccc12,-15%,-73*,-7%,-6%,?,?
COc1ccccc1CN1C[C@@H]2C[C@@H](c3ccc(C)cc3)N3CCC[C@@]23C1=O,-2%,-32,?,?,-17%[46.1 µM],?
O=C(O)c1cccc(NC(=O)c2ccc(N3C(=O)c4ccc(C(=O)Nc5cccc(C(=O)O)c5)cc4C3=O)cc2)c1,-18%,-14,26%,35%,-2%[46.1 µM],19%
COCCCNC(=O)/C(C#N)=C/c1c(N2CCN(c3ccccc3)CC2)nc2c(C)cccn2c1=O,·,18,13µM*,10µM*,·,-23%
CC1(C)CC(C)(c2ccc(O)cc2O)N(c2cccc(Cl)c2)C(=S)N1 (stereo unspecified),11%,85,4.1µM*,?,-33%,?
NS(=O)(=O)c1ccc(CCNC(=O)CCCC2=NS(=O)(=O)c3ccccc3N2)cc1,5%,52,0%,5.2µM*,17%,1%
N#Cc1c(N)nc2c3c(sc(=N)c2c1N)NC(=O)CC3c1c(F)cccc1Cl (stereo unspecified),-1%,-2,?,8.3µM*,-7%,-6%
COC(=O)C1=C(C(=O)OC)[C@@H]2Nc3ccccc3[C@@]23C[C@@H](C(=O)OC)N(C(=O)Nc2ccc(C(F)(F)F)cc2)C3=N1,·,·,·,·,-15%[14.2 µM],·
SMILES,Lassa entry inh,HCMV antiviral,Pf growth 48h,Pf growth 96h,Marburg entry inh,HCV inh
CNC(=S)N1N=C(c2ccc(C)cc2)CC1c1ccc(N(C)C)cc1 (stereo unspecified),-1%,8,?,?,-4%,-24%
Nc1cnn(C2OC(CO)C(O)C2O)c(=O)n1 (stereo unspecified),?,-64*,-17%,-7%,?,13%
COc1cccc2cc(C(=O)OC3CCN(C)CC3)c(=O)oc12,-5%,-33,5%,12µM*,10%,5%
CCOC(=O)c1c(C)[nH]c(C)c1C(=O)COC(=O)c1cccc(S(=O)(=O)N(CC)CC)c1,22µM*,-26,15µM*,9.3µM*,-2%,?
CCCCCOc1ccc(C(=O)NCC2(c3ccccc3)CCOCC2)cc1,-24%[14.3 µM],-33,13µM*,?,-20%,·
COc1ccc(C(=O)OCC(=O)NCCc2ccc(F)cc2)cc1S(=O)(=O)N1CCOCC1,3%,-9,·,·,-3%,7%
CCOC(=O)c1cnc2c(Cl)c(Cl)ccc2c1Nc1ccc(N(C)C)cc1,-5%[46.1 µM],6,·,·,-10%[46.1 µM],·
C(#Cc1ccccc1)C[N+]1(CC#Cc2ccccc2)CCCC1,?,?,2.3µM*,?,?,-18%
Cc1cc(C)c(NC(=O)CS(=O)CC(=O)Nc2ccc(-n3cnnn3)c(C)c2)c(C)c1 (stereo unspecified),?,-69*,7%,3%,?,2%
CSc1ccccc1NC(=O)CN1CCN(Cc2ccccc2)CC1,·,·,2%,1%,·,·
CCN(CC)c1cc(C)c2cc(NC(=O)c3ccc(Br)o3)ccc2n1,1%,?,12µM*,63%,?,?
CC(C)(C)S(=O)N1Cc2cn(Cc3ccccc3)c(=O)cc2[C@@H]1CCO (stereo partly specified),·,-16,·,·,·,44%
c1ccc(CNc2nc(-c3cccs3)nc3ccccc23)cc1,4%,-74*,?,?,7%,?
